Pf growth 96h = P. falciparum growth inhibition at 96 hours. Potency, µM (series often up to 28.7 µM), most hits filed as inhibitors. P. falciparum luciferase reporter growth, 96 h. AID 504834. actives 6.9% (n = 320,000)
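Luminescence readout: decreased luciferase signal marks inhibited growth of reporter-expressing P. falciparum in infected red cells (2% hematocrit, 0.05% parasitemia final), exposed to compound two generations (96 h, 37 C, 5% CO2).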
HCV inhibitor = blocks hepatitis C virus. Huh7.5.1 HCVcc-Cre infection, luciferase reporter, 44 h. Potency, µM (highest dose often 41.8 µM), most hits filed as inhibitors. actives 3.4% (n = 340,000)
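Infectious HCV cell culture screen: compound-treated cells (1,000/well, pre-plated 4 h) are infected with HCVcc-Cre at roughly 0.5 moi and grown 44 h. Infection is quantified by luciferase signal after 15 min substrate incubation at room temperature.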
CHX counter = counter-screen hit for Shiga toxin inhibitors, cycloheximide; max response, %; AID 2314; actives 12% (n = 300,000); cell reporter, cycloheximide protein synthesis inhibition counterscreen; in the data active = max response mostly above about 13%, no sharp cut-off; inactive = mostly below about 14%; note: read at 38.3 µM for the half of the compounds with a filed dose
Shiga inhibitor = blocks Shiga toxin action in Vero cells | actives 9.2% (n = 290,000) | Vero cells, Shiga toxin protein synthesis inhibition reporter | inhibition, % at 38.7 µM | AID 2315; in the data active = inhibition mostly above about 28%, no sharp cut-off; inactive = mostly below about 43%
HCMV inh = human cytomegalovirus inhibition. HFF cells, HCMV-luciferase reporter, 72 h; hits give low values. activity change, negative = inhibition, % at 57.5 µM. actives 4.5% (n = 410,000). AID 1259415; in the data active = activity change below about -60%; inconclusive = no clear call, values can overlap the other calls; inactive = above about -39%
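Compounds were evaluated in HFFs infected with an HCMV luciferase reporter virus (MOI 1 PFU/cell). Luciferase in lysates collected 72 h post infection served as the replication measure.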
Pf growth 48h = P. falciparum growth inhibition at 48 hours (one generation). P. falciparum luciferase growth in erythrocytes, 48 h. Potency, µM (doses to about 28.7 µM), usual class: inhibitors. actives 5.9% (n = 310,000)
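A one-generation exposure of luciferase-tagged malaria parasites in RPMI 1640/Albumax erythrocyte culture, 37 C and 5% CO2. Inhibition is inferred from decreased luminescence after adding detection reagent.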
Hits are given with their value; [ ] = remark or other dose. In the library only some 21% were active in any assay of this set; here they are far more common. Unless noted, calls come from the whole dose curve; as a rule, active = well fitted inhibition curve with a large enough effect; inconclusive = small, poorly fitted or top-dose-only effect, or another doubt; inactive = no such curve, though single readings can be large or run the other way.

How did CCCOc1ccc(C(=O)Nc2cccc(-c3nc4ccccc4[nH]3)c2)cc1 do in these assays?
HCMV inh: -88

How did CCOc1ccc(CCNC(=O)COC(=O)c2oc3ccccc3c2COC)cc1OCC do in these assays?
Pf growth 96h: inconclusive; HCV inhibitor: inactive; HCMV inh: inactive; Pf growth 48h: inactive

What do the screens show for `CCc1nnc(NC(=S)Nc2ccccc2)s1`?
Pf growth 96h: inconclusive; HCV inhibitor: inactive; CHX counter: 45.3; Shiga inhibitor: 98.9; HCMV inh: inactive; Pf growth 48h: inactive

How did CCN(CC(=O)NCc1ccc(Cl)cc1)C(=O)c1cc(S(=O)(=O)N2CCOCC2)ccc1C do in these assays?
HCV inhibitor: inconclusive; HCMV inh: inactive

Results for O=C(NCc1ccccc1)[C@H]1[C@H](CO)[C@H]2Cn3c(cccc3=O)[C@H]2N1Cc1ccccc1F ?
HCMV inh: inactive

What do the screens show for `O=C(CSc1nnc(Cc2cccs2)n1CCc1ccccc1)N1CCCc2ccccc21`?
HCV inhibitor: inconclusive; CHX counter: inactive; Shiga inhibitor: inactive; HCMV inh: inactive; Pf growth 48h: 9.3µM

How did COc1cc(NC(=S)Nc2cccc(Cl)c2Cl)c(OC)cc1Cl do in these assays?
Pf growth 96h: 2.9µM; HCV inhibitor: inactive; CHX counter: inactive; Shiga inhibitor: inactive; HCMV inh: inconclusive; Pf growth 48h: inconclusive

How did Cc1ccccc1NC(=O)c1sc2nc3n(c(=O)c2c1C)CCC3 do in these assays?
HCMV inh: inactive

What do the screens show for `CCn1c(CNC(=O)C2CCCCC2)cc2cc(C)ccc21`?
Pf growth 96h: inactive; HCV inhibitor: inactive; CHX counter: inactive; Shiga inhibitor: inactive; HCMV inh: inactive; Pf growth 48h: inactive

Results for CC(C)(C)NCCOCCOc1ccccc1-c1ccccc1 ?
Pf growth 96h: 3.7µM; HCV inhibitor: inactive; CHX counter: inactive; Shiga inhibitor: inactive; HCMV inh: inactive; Pf growth 48h: inconclusive

Results for CC(C)C(C(=O)NC1=NCCS1)c1ccc(Cl)cc1 (stereo unspecified) ?
Pf growth 96h: inconclusive; HCV inhibitor: inconclusive; CHX counter: inactive; Shiga inhibitor: inactive; HCMV inh: inactive; Pf growth 48h: 3.7µM

How did COc1ccc(Cl)cc1NC(=O)CN(C)C(=O)c1ccc(-n2nc(C)cc2C)cc1 do in these assays?
Pf growth 96h: inconclusive; HCV inhibitor: inconclusive; HCMV inh: inactive; Pf growth 48h: inconclusive

Results for CCOC(=O)c1ccn(-c2nc(-c3cccc(OC)c3)cc(C(F)(F)F)n2)n1 ?
HCMV inh: inactive

What do the screens show for `Cc1ccc(N2CC(C(=O)Nc3c4c(nn3C(C)(C)C)CS(=O)(=O)C4)CC2=O)cc1C` (stereo unspecified)?
Pf growth 96h: inconclusive; HCV inhibitor: inactive; CHX counter: inactive; Shiga inhibitor: inactive; HCMV inh: inactive; Pf growth 48h: inactive

How did CC(=O)C(Sc1nc(-c2ccccc2Cl)nc2c1c(=O)n(C)c(=O)n2C)C(=O)N(C)C (stereo unspecified) do in these assays?
HCMV inh: inactive

How did CC(=O)Nc1ccc(NC(=O)Cn2cnc(S(=O)(=O)N3CCOCC3)c2)cc1 do in these assays?
Pf growth 96h: inactive; HCV inhibitor: inactive; CHX counter: inactive; Shiga inhibitor: inactive; HCMV inh: inactive; Pf growth 48h: inactive

Results for Oc1ccc(O)cc1 ?
Pf growth 96h: inconclusive; Pf growth 48h: inactive

How did Cc1ccc(-c2nc3ccsc3c(=O)[nH]2)cc1 do in these assays?
Pf growth 96h: inactive; HCV inhibitor: inactive; CHX counter: 42; Shiga inhibitor: 103; HCMV inh: inactive; Pf growth 48h: 2.1µM

Results for O=S(=O)(c1ccccc1)N(CC1CO1)c1cc(Cl)ccc1Cl (stereo unspecified) ?
Pf growth 96h: inactive; HCV inhibitor: inactive; CHX counter: inactive; Shiga inhibitor: inactive; HCMV inh: inactive; Pf growth 48h: inactive

Results for Cc1cccc(-n2cc(-c3ccccc3)c3c(N4CCOCC4)ncnc32)c1 ?
Pf growth 96h: inconclusive; HCV inhibitor: 3.16µM; CHX counter: inactive; Shiga inhibitor: inactive; HCMV inh: inactive; Pf growth 48h: inconclusive

What do the screens show for `COc1ccccc1NC=C1C(=O)OC(C)(C)OC1=O`?
Pf growth 96h: inconclusive; HCV inhibitor: inactive; CHX counter: 36.5; Shiga inhibitor: 82.0; HCMV inh: inactive; Pf growth 48h: inactive

How did CCc1cc(-c2n[nH]c(C)c2-c2nc3ccccc3s2)c(O)cc1OCC(=O)NN do in these assays?
Pf growth 96h: inactive; HCV inhibitor: inactive; CHX counter: inactive; Shiga inhibitor: inactive; HCMV inh: inactive; Pf growth 48h: 5.2µM

How did CC(C)(C)C(=O)Nc1ccccc1C(=O)NCCC(=O)Nc1ccccc1 do in these assays?
Pf growth 96h: inconclusive; HCV inhibitor: inactive; HCMV inh: inactive; Pf growth 48h: inconclusive

How did COc1ccc(/C=C2\SC(=O)N(CCNC(=O)C3=COCCO3)C2=O)cc1 do in these assays?
Pf growth 96h: inactive; HCV inhibitor: inconclusive; HCMV inh: inactive; Pf growth 48h: inactive

Results for CC(C)[C@H](NC(=O)NCc1ccc(F)cc1)C(=O)O ?
Pf growth 96h: inactive; HCV inhibitor: inactive; CHX counter: inactive; Shiga inhibitor: inactive; HCMV inh: inactive; Pf growth 48h: inactive

Results for CCOC(=O)N/N=C\c1ccc(C)s1 ?
Pf growth 96h: inactive; HCV inhibitor: inactive; CHX counter: 29; Shiga inhibitor: 68; HCMV inh: inactive; Pf growth 48h: inactive

How did Cc1ccc(/C=C/C(=O)NC(=S)Nc2ccc(S(=O)(=O)Nc3cc(C)on3)cc2)cc1 do in these assays?
Pf growth 96h: inactive; HCV inhibitor: inactive; CHX counter: inactive; Shiga inhibitor: inactive; HCMV inh: inactive; Pf growth 48h: inactive

How did COc1ccc(-c2onc(C)c2C)cc1S(=O)(=O)N1CCC(C)CC1 do in these assays?
HCMV inh: -79

Results for Oc1ccccc1C(Nc1nccs1)c1ccc2cccnc2c1O (stereo unspecified) ?
Pf growth 96h: 2.6µM; HCV inhibitor: 4.5µM; CHX counter: inactive; Shiga inhibitor: inactive; HCMV inh: -93; Pf growth 48h: 1.9µM

How did CS(=O)(=O)c1ccccc1-c1csc(N2CCC(C(N)=O)CC2)n1 do in these assays?
Pf growth 96h: inactive; HCMV inh: inactive; Pf growth 48h: inactive

Results for Cc1ccc(-c2cc(C(F)F)n3ncc(C(=O)Nc4c(C)nn(Cc5c(Cl)cccc5Cl)c4C)c3n2)cc1 ?
Pf growth 96h: 2.3µM; HCV inhibitor: inactive; CHX counter: inactive; Shiga inhibitor: inactive; HCMV inh: -77; Pf growth 48h: inconclusive

Screening results: PubChem BioAssay, National Center for Advancing Translational Sciences (NCATS)
